Source: PubChem (Broad Institute)
A selection: hits, their analogues and other compounds. The true share with any hit is near 2.9%.
PvdQ acylase – P. aeruginosa PvdQ acylase inhibition. purified PvdQ acylase, fluorescence plate reader. inhibition, % at 10 µM. 340,000 tested, 0.063% active; in the data active = inhibition above about 30%, passing the limit was not always enough; inconclusive = no clear call, values can overlap the other calls;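 also: 0% = vehicle neutral wells and 100% = reference inhibitor wells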
MITF act – increases MITF-driven TRPM1 promoter luciferase signal; SK-MEL-5 TRPM1-promoter luciferase, 24 h; % of positive control, neutral wells = 0; activation, % at 12.5 µM; 300,000 tested, 0.75% active; AID 588334;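 active = mean activation of at least 80% with every replicate also reaching 80%; inconclusive = mean reaches 80% but some replicate falls short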;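 also: 0% = neutral control wells and 100% = parthenolide positive control wells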
Wnt act – Wnt/beta-catenin pathway activation; Wnt/beta-catenin reporter cell assay, activator, plate reader; activation, % at 9.35 µM; 300,000 tested, 1.2% active; in the data active = activation above about 30%, passing the limit was not always enough; inconclusive = no clear call, values can overlap the other calls;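 also: 0% = neutral control wells and 100% = positive control wells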
N-glyco inh – blocks N-linked glycosylation in D54 reporter cells. D54 ERlucT glycosylation luciferase reporter, 24 h; percent of 100 nM tunicamycin response. reporter increase, % at 12.5 µM. 360,000 tested, 0.23% active;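 active = mean luciferase reporter signal, scaled so untreated is 0 and the glycosylation-blocking control 100, at or above a set limit in every replicate; inconclusive = mean reaches the limit but not every replicate does; inactive = mean below the limit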;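 also: luciferase carries N-glycosylation sites so blocking glycosylation raises the light; 0% = median of neutral control wells and 100% = median of 100 nM tunicamycin wells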
Vif imaging – inhibitors of HIV Vif | HEK293T cells, Vif self-association by quenched fluorescence, imaging, 24 h | inhibition, % at 7.49 µM | 340,000 tested, 0.35% active | AID 602346; in the data active = inhibition above about 50%, passing the limit was not always enough; inconclusive = no clear call, values can overlap the other calls; inactive = below about 31%
esBAF inh – SWI/SNF esBAF complex inhibition. mouse ES cells, Bmi1-luciferase knock-in reporter, 24 h; 100% = twice the neutral-well signal. AID 602393. reporter increase, % at 12.5 µM. 350,000 tested, 2% active; in the data active = activation above about 40%; inconclusive = no clear call, values can overlap the other calls;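 also: 0% = median of the plate's neutral control wells and 100% = double that signal; a rise in the Bmi1 reporter signal indicates esBAF inhibition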
* = called active by the depositor; ? = inconclusive; · = no result given.

SMILES	PvdQ acylase	MITF act	Wnt act	N-glyco inh	Vif imaging	esBAF inh
Cc1ccccc1/C=C\c1nc2ccccc2c(=O)[nH]1	-1	25	24	1	3	·
C#CCN1C(=O)S/C(=C\c2ccc(N3CCOCC3)cc2C)C1=O	6	72	56*	-2	-4	·
CCOC(=O)c1ccc(NC(=O)C23CCC(C)(C(=O)O2)C3(C)C)cc1 (stereo unspecified)	4	46	·	0	-5	55*
O=C(NCC1CCCO1)Nc1ccc(Cl)cc1 (stereo unspecified)	-19	43	-1	-1	5	45*
C[C@H](CO)N1C[C@H](C)[C@@H](CN(C)C)Oc2ccc(NS(=O)(=O)c3cccs3)cc2CC1=O	·	·	·	·	·	-1
O=C(c1ccc(Cl)c(S(=O)(=O)N2CCCC2)c1)N1CCN(Cc2ccccc2)CC1	-21	-3	0	4	-12	-3
COc1cc(C(=O)NC2CCN(C)CC2)ccc1Nc1ncc2c(n1)N(Cc1ccccc1)CCC(=O)N2C	0	-47	?	105*	0	4
Nc1ccc(-c2ncc(-c3ccccc3)o2)cc1	0	-59	1	-9	0	-62
O=C(/C=C(\c1ccc(Cl)cc1)n1cncn1)c1ccc(Cl)cc1	2	-3	·	27*	-7	1
CO[C@@H]1CC[C@@H]2CCOc3ccc(C#N)cc3C(=O)N(C)CCCC(=O)N(C)C[C@@H]1O2	·	·	·	·	·	-4
COc1ccc(Cc2c(-c3cccc(Br)c3)nc3ccc(Cl)cn23)c(C)c1	·	·	14	-1	·	58*
Cc1noc(C)c1NC(=O)N(C)C[C@@H]1Oc2ccc(NC(=O)C3CCCCC3)cc2C(=O)N([C@H](C)CO)C[C@H]1C	·	·	·	·	·	-2
COc1ccc(NC(=O)c2nc(C)c(C3(C)CC(c4ccccc4)=NO3)s2)cc1 (stereo unspecified)	-7	-28	-6	18	-1	-20
Cc1cc(C)n2ncc(-c3cccc(Br)c3)c2n1	2	-4	9	1	2	24
CN(C)CCNC(=O)c1cc2c(s1)-c1ccccc1OC2	-6	34	9	-8	0	-36
Fc1cccc(/C=N/Nc2cc(N3CCOCC3)ncn2)c1	-8	98*	26	-6	15	26
c1ccc(Sc2ncnc3c2oc2ccccc23)cc1	-10	52	·	-5	0	71*
Cc1ccc2c(Cl)c(C(=O)Nc3cccnc3)sc2c1	-3	95*	·	-8	-14	55*
O=c1c2c3c(sc2nc2n1CCCCC2)CCCCC3	-3	51	·	-3	-2	62*
Cc1cc([N+](=O)[O-])ccc1NC(=O)c1cc2ccccc2o1	-5	70	1	1	-5	?
Cc1ccc(NC(=O)C[C@H]2CC[C@H]3[C@@H](COc4ccc(NC(=O)C(C)C)cc4C(=O)N3C)O2)cc1	·	·	·	·	·	-1
COc1ccc(C(=O)NCCC2=CCCCC2)cc1OC	-9	·	·	0	11	50*
C[C@@H]1CN([C@@H](C)CO)C(=O)c2cccc(NS(=O)(=O)c3ccc(Cl)cc3)c2O[C@H]1CN(C)Cc1ccc(Cl)c(Cl)c1	·	·	·	·	·	0
CC(C)(C)C(=O)/C=C(N)/C=C/c1ccccc1	-7	74	·	-2	-28	57*
C[C@@H]1CCCCO[C@H](CN(C)Cc2ccncc2)[C@@H](C)CN([C@@H](C)CO)C(=O)c2cc(NS(=O)(=O)c3ccc(F)cc3)ccc2O1	·	·	·	·	·	-3
SMILES	PvdQ acylase	MITF act	Wnt act	N-glyco inh	Vif imaging	esBAF inh
CCOc1cccc(OCCOc2ccccc2[N+](=O)[O-])c1	-5	?	·	-2	0	80*
Cn1cnc2cc(NC(=O)c3ccc(Cl)cc3)ccc21	-11	55	19	-3	10	54*
CCc1cc2c(SC(C)C(=O)NC3CCCC3)ncnc2s1 (stereo unspecified)	-1	-5	-2	1	25	-4
Cc1ccc(NC(=O)Nc2ccc3c(c2)OCO3)c(OC(F)F)c1	0	106*	38*	-5	·	49*
O=C(Nc1ccc(-c2nc3ccccc3s2)cc1)c1cc(-n2cnnc2)ccc1Cl	10	-49	4	-7	-8	60*
COc1ccc2c(c1OC)C(=O)N(c1ccc(F)cc1)C2	19	?	38*	0	8	29
C/C(=N\NC(N)=O)c1ccccc1	-12	8	0	2	-3	·
Cc1cccc(NC(=O)Nc2ccc3c(c2)C(=O)N(C)[C@@H]2CC[C@H](CC(=O)NCc4ccccc4Cl)O[C@H]2CO3)c1	·	·	·	·	·	9
CCN1C(=O)CC(c2ccccc2)N(C2CCCC2)c2nc(Nc3ccc(C(=O)NC4CCN(C)CC4)cc3OC)ncc21 (stereo unspecified)	-13	-86	·	60*	-1	-10
Cc1ccccc1-c1ccc([C@H]2[C@@H](CO)N3CCCCN(C(=O)NC4CCCC4)C[C@@H]23)cc1	·	·	·	·	·	-2
O=c1oc2ccc(Br)cc2cc1-c1nc2ccccc2o1	-7	7	-3	3	-4	18
COc1ccc(-c2ccc3ccccc3n2)cc1	27	48	9	-16	-2	·
C(=NN1CCCCCC1)c1ccc2c(c1)OCO2	-7	23	33*	-12	1	19
COc1ccc(C2=NN3C(C2)c2ccccc2OC3c2cccs2)cc1 (stereo unspecified)	8	57	49*	-5	3	·
COc1cccc(/C(C)=N/N=C(\C)c2cccc(OC)c2)c1	-8	·	11	1	-6	70*
O=C(/C(=C/c1ccc(Cl)cc1)c1nc2ccccc2[nH]1)c1cccs1	12	-95	·	-9	-9	76*
C[C@@H]1CCCCO[C@@H](CN(C)C(=O)Nc2ccc(C(F)(F)F)cc2)[C@H](C)CN([C@@H](C)CO)C(=O)c2cc(NS(=O)(=O)c3cn(C)cn3)ccc2O1	·	·	·	·	·	-4
C[C@@H](NC(=O)[C@H]1[C@H](CO)[C@H]2Cn3c(cccc3=O)[C@@H]1N2Cc1ccccc1)c1ccccc1	·	·	·	·	·	0
Cc1noc(C)c1NC(=O)N[C@H]1CC[C@@H](CC(=O)N2CCCCC2)O[C@@H]1CO	·	·	·	·	·	-3
CCCNC(=O)Nc1ccc2c(c1)C(=O)N(C)C[C@H](OC)[C@@H](C)CN(Cc1ccc(-c3ccccn3)cc1)[C@@H](C)CO2	·	·	·	·	·	97*
Oc1sc(C=Nc2ccccc2)c2ccccc12	0	40	58*	-2	9	77*
Cc1ccccc1C(=O)NC(=S)Nc1ncccn1	-14	39	3	-1	-2	47*
COc1cccc(-c2ccc3n(c2=O)C[C@H]2[C@H](CO)[C@@H](C(=O)N(C)C)N(C(=O)C4CC4)[C@@H]32)c1	·	·	·	·	·	-1
